Results: ChEMBL document CHEMBL4513216, “Probing the Open Global Health Chemical Diversity Library for Multistage-Active Starting Points for Next-Generation Antimalarials” (ACS Infect Dis, 2020)
The whole screen tested about 65,000 compounds, of which about 2,100 (3.2%) showed an effect of 50% or more. The median lay at about -52%. The full list was thinned out, with strong results kept by preference.

test system: Plasmodium falciparum; assay: Screen against P. falciparum Asexual Blood Stage (ABS), at 5uM; format: functional, Dd2; conditions: tested at 5 uM

Structure (SMILES)	INHIBITION [%]
Cc1nc(C2(O)CCCNCC2)sc1CCOc1ccccc1Cl (stereo not drawn)	54.5
COCCN1CC[C@@H](O)[C@@H]1Cc1ccccc1	-32.4
Cc1ccc2nc(CN3CCCCC3CCn3cccn3)cn2c1 (stereo not drawn)	-63.2
CCc1ccc(CN2C[C@@H]3OCCN(c4ccnc(N(C)C)n4)[C@@H]3C2)o1	9.71
c1ccc(CCNC2CCc3ncnn3C2)nc1 (stereo not drawn)	-209
CC1CCC(NC(=O)c2nn(C)cc2Br)CC1 (stereo not drawn)	-46.7
CC1c2ccsc2CCN1Cc1cc2c(cc1O)OCO2 (stereo not drawn)	27.2
CN(C)CCN(CC1CCCO1)S(=O)(=O)NCc1ccccc1 (stereo not drawn)	62
CN(C)C(=O)CNC(=O)c1ccc2ccc(N(C)CC3CC3)n2c1	-73.5
Cc1cc(C(=O)N[C@H]2CN(CCO)C[C@@H]2C2CC2)sc1C	60.8
COc1ccc(CN2CCc3sccc3C2C)cc1CN1CCOCC1 (stereo not drawn)	56.1
Cc1cc(NC(=O)C(C)N2CCN(c3ccc(C#N)cc3F)CC2)no1 (stereo not drawn)	-124
COCCNc1cccc(C2CCCN2)n1 (stereo not drawn)	-86.4
Cc1nn(C)c(C)c1C(=O)NC(C)CC(=O)c1cccs1 (stereo not drawn)	-35.4
COc1c(CNCC(O)c2ccccc2)c(C(C)C)nn1C (stereo not drawn)	0.811
CCc1nc(NCCc2c(C)nn(CC)c2C)c2cnn(C)c2n1	-95.2
Cc1ccc2cccc(S(=O)(=O)N(C)CC3CCN(C)CC3)c2n1	58.6
Cc1nc(COC[C@@H]2CCC[C@@]23CNCCO3)cs1	47.5
Cc1nc(C2(O)CCCNCC2)sc1CCOc1ccc(F)cc1 (stereo not drawn)	34.5
O=C(Nc1ccccc1Cn1cccn1)N1CCCC(N2CCCC2)C1 (stereo not drawn)	-31.7
CC(=O)N1CCCC1c1cncc(Oc2ccc(F)cc2)n1 (stereo not drawn)	-118
O=C(c1ccoc1)N1CCOC2(COCCN(CC3CC3)C2)C1 (stereo not drawn)	-17.6
COc1ccc(OCCNCc2c(C)nn(C)c2N(C)C)cc1	-64.9
Cc1cnn(C2CCCN(C(=O)c3cn(-c4ccccc4)nn3)C2)c1 (stereo not drawn)	-119
CN1CCN(C(CNC(=O)c2ccc(Cl)cc2F)c2cccs2)CC1 (stereo not drawn)	53.9
CCc1nc(CN2CCCN(c3nn4cc(C)nc4s3)CC2)no1	-69

Structure (SMILES)	INHIBITION [%]
O=C(c1ccccn1)N1CCC2(CC1)COC(COCC1CCCC1)C2 (stereo not drawn)	-14.7
COc1ccc(C(=O)NCC(c2cccn2C)N2CCN(C)CC2)cc1 (stereo not drawn)	-35
CCn1nc(C)c2c1cnn2CCNS(=O)(=O)c1cccs1	-54.4
Cc1noc(C)c1C(=O)N1CCC(Nc2cccnn2)CC1	-19.3
COCCCNC(=O)CN1CCOC(c2ccccc2)C1 (stereo not drawn)	-41.4
Cc1cc(CN(C)CC2CCCN(CCc3ccc(Cl)cc3)C2)[nH]n1 (stereo not drawn)	-65.3
CN(C)CC(C)(C)Cn1cnc(-c2ccccc2)c1-c1cccc(O)c1	50.9
Cc1ncsc1CN1C[C@H](NC(=O)C2CCOCC2)[C@@H](C(C)C)C1	-21.1
CCC1=N[C@@]2(CC[C@@H]3CN(Cc4ccccc4F)C[C@@H]32)C(=O)N1CC	39.8
OC1(CN2CCCCC2)CCN(c2nccc(C(F)(F)F)n2)C1 (stereo not drawn)	-41.9
Cc1cc(C)c2cc(CNCc3ccc(C)o3)c3nn(C)c(=O)n3c2c1	63.9
Cc1ncc(CN(C)CC(O)c2cccc(C(F)(F)F)c2)s1 (stereo not drawn)	54.7
Clc1ccc(C2(NCc3noc(C4CC4)n3)CCCC2)cc1	68.5
Cc1cc(C)n(CC2CCCCN2CC(=O)Nc2c(C)n[nH]c2C)n1 (stereo not drawn)	-116
COc1ccc2c(c1)C(NCCc1ccccn1)CCCO2 (stereo not drawn)	57.6
Oc1cccc(CN2CCN(C3CCc4ccccc4C3)CC2)c1 (stereo not drawn)	14.6
c1cnc(N2CCOC3(CCN(CC4CCCCC4)CC3)C2)nc1	57.2
COc1ccc(CNc2cnn(C)c(=O)c2Cl)cc1	-21.1
Cc1cccc(COc2ccc(C(C)N)cc2)c1 (stereo not drawn)	8.28
Cc1cc(NC(=O)NCc2cccnc2OC2CCCC2)n(C)n1	-37
Cc1cccc(C(C(=O)N(C)Cc2ccco2)N(C)C)c1 (stereo not drawn)	66.7
CCC(Nc1nc(CCN)nc2ccccc12)c1cc(C)ccn1 (stereo not drawn)	-22
CN1CCCC1c1cc2cccnc2n1Cc1ccc(F)cc1 (stereo not drawn)	69.9
O=C1CC(c2ccccc2)c2cnn(C3CCCC3)c2N1 (stereo not drawn)	-173
c1cc(CN(CCCn2ccnc2)Cc2ccoc2)ccn1	-27
Cc1ccc(CNCC2Cn3nnc(-c4cnn(C)c4)c3CO2)o1 (stereo not drawn)	-32.4

Structure (SMILES)	INHIBITION [%]
CN(C)S(=O)(=O)N1CCCC(c2nccnc2-c2cccc(Cl)c2)C1 (stereo not drawn)	-85.8
Cc1cccc(C2CCCCCN2Cc2cn(C)nc2C)c1 (stereo not drawn)	35.4
CCOCC1CCN(C(=O)Nc2ccc3c(c2)CCCO3)C1 (stereo not drawn)	-50.7
c1ccc(-c2nnc3n2CCN(Cc2ccc4c(c2)OCCO4)C3)cc1	58.5
COc1ccccc1-n1nc(CC(C)C)nc1Cc1nnc(N)s1	-59.7
Cc1cc(Nc2cnccn2)cc(C2CCCNC2)n1 (stereo not drawn)	-27.1
CC(=O)N1CCN(C(=O)c2cc(C(C)C)no2)[C@H]2CS(=O)(=O)C[C@H]21	-67
CC(C)c1nc(C2CCCN2CCS(=O)(=O)c2ccccc2)no1 (stereo not drawn)	-158
N#CCCN(C(=O)CN1CCCC1c1ccccc1Cl)c1ccccc1 (stereo not drawn)	40.4
COc1cccc(CN2CCCCCC2c2cccc(F)c2)c1O (stereo not drawn)	57.6
COc1ccc(NCC2(O)CCNCC2)cc1OC	-115
Cc1ccc(N2CC[C@H]3CO[C@H](CN(C)Cc4ccco4)[C@H]3C2)nn1	-35.9
Cc1ccc(C(=O)N(C)CCCc2cnn(C)c2)cc1N1CCNC1=O	-86.4
CCOc1nnc(CN(CC)CC(=O)Nc2c(F)cccc2F)s1	-13.5
Cc1nc2cc(C3CCN(Cc4ccccc4F)C3)nn2c(O)c1C (stereo not drawn)	50.3
Cc1nc(C)c(S(=O)(=O)NC(=O)c2sccc2C)s1	-118
Cn1ccnc1CN1CCC(Cn2cc(-c3ccccc3)nn2)CC1	24.5
Fc1cccc(N2CCCC3(CN(Cc4nccs4)CCO3)C2)c1 (stereo not drawn)	0.276
Cc1cc(S(=O)(=O)N2CCCN3CCCC3C2)ccc1F (stereo not drawn)	69.1
Cc1nc2ccc(C(=O)N3C[C@@H](O)[C@H](N4CCOCC4)C3)cc2[nH]1	-0.956
CN(C)C(CNCc1nc(-c2ccsc2)no1)c1ccsc1 (stereo not drawn)	55.4
COCC(=O)N1CCOC2(CCCN(c3cnccn3)C2)C1 (stereo not drawn)	-88.3
Cc1cc(C(=O)NC2CCc3c(ccc(=O)n3CCN(C)C)C2)no1 (stereo not drawn)	-24
CC(C)CN1C(=O)C[C@@H]2[C@@H]1CCN2Cc1cccc(C#N)c1	-105
Cn1ccnc1CN1CCC2(CC1)CC(Oc1cccnc1)C2	-85.4
CC(NC1(CNS(C)(=O)=O)CCCC1)c1ccccc1 (stereo not drawn)	68.9

Structure (SMILES)	INHIBITION [%]
CCOC(=O)[C@H]1[C@@H](O)C(=O)N(C)C12CCN(C(=O)c1ccccc1)CC2	-32.3
Cc1ccc(-n2ncc3c2CCCC3N)cc1C (stereo not drawn)	7.06
CCn1nc2c(cc1=O)CN(c1ncnc3ccsc13)CC2	17.6
CC(O)CN1CCC(CNCc2ccccc2Cl)CC1 (stereo not drawn)	44.5
N#CCCNC(=O)CN1CC(n2cccn2)C1	-21.3
COc1c(CNC2CCc3cc(Cl)ccc32)c(C)nn1C (stereo not drawn)	21.4
Cc1nc(C)n(CC2CCCN2Cc2nc3ccccc3nc2C)n1 (stereo not drawn)	31.2
Cc1ccc(CN2CC[C@@H](O)[C@@H]2Cc2cnn(C)c2)o1	-75.8
Cc1cc(N[C@H]2CN(CC(C)(C)N3CCOCC3)C[C@@H]2C2CC2)ncn1	48.9
CN(Cc1cccnc1)C(CO)c1cccc(Br)c1 (stereo not drawn)	-135
CN(Cc1ccccc1)c1ncccc1CNC1CCSCC1	26.2
COCc1ncn2c1CN(C(=O)Nc1cccc(OC)c1)CC2	-101
COc1ccc(C(=O)NCC(c2cccn2C)N2CCCC2)cc1OC (stereo not drawn)	28
CCCc1nc(C[S+]([O-])Cc2cn3cccc(C)c3n2)no1 (stereo not drawn)	-22
O=C(NCc1ccco1)c1cccc(C(=O)NCc2ccco2)n1	-31
O=C(c1n[nH]c(=O)c2ccccc12)N1CCC(O)(CN2CCOCC2)C1 (stereo not drawn)	-74.2
COc1c(CNCc2ccccc2Cn2cncn2)c(C)nn1C	3.03
CC(C)[C@H](NS(C)(=O)=O)C(=O)NCc1cc(-c2ccco2)nn1C	-141
c1cnc2ccc(C[C@@H]3CC[C@H](CN4CCCOCC4)O3)cc2c1	57.9
Cc1cnc(CN2CCOC(Cn3nc(C)cc3C)C2)cn1 (stereo not drawn)	-20.8
CC(C)(C)n1ncc2c1CCCC2NCc1ccc2ncccc2c1 (stereo not drawn)	-1.42
COCc1nn(C)c2c1CN(Cc1cnn(C)c1)CC2	-6.19
Cc1c(Cl)c(CN2CCCC2Cn2cncn2)nc2ccccc12 (stereo not drawn)	16.2
N#CC(NC(=O)CCCOc1cccnc1)c1ccc(F)cc1F (stereo not drawn)	-69.7
Cc1ccc(S(=O)(=O)c2ncccc2CN2CCN(C)CC2)cc1	24.6
